Measured values from the supplement of paper PMC10681739.

Columns and labels:
ETS1 [1] = molecular target: T1, ETS1 (UniProt P14921); assay: ETS1 binding intensity (PBM fluorescence), ETS1 alone (arbitrary fluorescence units); higher = stronger binding; conditions: ETS1 concentration 1 nM; RUNX1 concentration 0 nM
T1 sequence: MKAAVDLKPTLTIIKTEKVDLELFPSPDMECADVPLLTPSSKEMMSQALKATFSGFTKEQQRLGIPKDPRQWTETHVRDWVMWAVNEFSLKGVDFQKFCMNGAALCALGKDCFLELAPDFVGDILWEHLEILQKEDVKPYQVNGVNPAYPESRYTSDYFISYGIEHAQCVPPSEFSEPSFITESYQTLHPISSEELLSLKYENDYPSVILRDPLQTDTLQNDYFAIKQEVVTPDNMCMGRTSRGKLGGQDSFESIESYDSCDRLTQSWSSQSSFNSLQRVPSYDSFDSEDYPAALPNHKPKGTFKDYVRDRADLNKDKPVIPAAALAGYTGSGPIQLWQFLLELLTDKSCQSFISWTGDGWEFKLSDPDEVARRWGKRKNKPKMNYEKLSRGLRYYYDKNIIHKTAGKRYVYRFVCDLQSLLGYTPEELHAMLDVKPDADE

ETS1 [2] = molecular target: T1, ETS1; assay: ETS1 binding intensity (PBM fluorescence) in presence of RUNX1, normalised to ETS1-only experiment (arbitrary fluorescence units); higher = stronger binding; conditions: ETS1 concentration 1 nM; RUNX1 concentration 25 nM
ETS1 [3] = molecular target: T1, ETS1; assay: TF binding intensity (PBM fluorescence), negative control probe (arbitrary fluorescence units); higher = stronger binding
Method: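 gcPBM negative-control 36-bp genomic probes lacking TF binding sites. Each was incubated with recombinant human ETS1 or RUNX1 alone and detected by antibody fluorescence. Values are medians over replicate spots (4 spots for the ETS1-RUNX1 arrays, 3 for the ETS1-ETS1 array). The probes sit in constant array flanks that are not printed.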

| Sequence | ETS1 binding intensity (ETS1 [1]) | ETS1 binding intensity (ETS1 [2]) | TF binding intensity (ETS1 [3]) |
| --- | --- | --- | --- |
| AACAGATCCTTCCTGGCCCCCACTAGCCACAGGTTT | 490 | 421 |  |
| GCACCGTCCCAGCATCCGGACACCACAGCGGCCCTT | 602 | 530 |  |
| GCGTTTCCCCCTTGGGGTTATAGCAACCACCTCCTC | 479 | 358 |  |
| TGGGACGAGTGGGCGGAAACAGCCGCAGGTCTCTCT | 1990 | 2750 |  |
| TGCCCCCTCCCCCTTCCGCTGTGGCCACCGGCTTTG | 764 | 780 |  |
| CGTTTCCTGTGGCTGCAGCTCTCCCCACCCACACAC | 829 | 781 |  |
| TGTTGGCTGTCCTCCGGAAACCCGCGCCTGGGTCGC | 1820 | 1930 |  |
| CCCTTTTCCTTCCGGCCTGTGCGGCTTATAAGATCT | 736 | 1090 |  |
| TGGCTGGGCAGGAAGGCCTGTGGCTTACGGTTCCTG | 551 | 651 |  |
| CTGAAGGCTGGGGAGGAAGTGACCGCCCTCATATGC | 2120 | 2330 |  |
| CTGCAGACAGGAGGATGTGGGCTTGCGCGCAAACAG | 675 | 745 |  |
| TTACACCCAAGGGATGTTGTTTGTGGGGGGCGGGGT | 445 | 490 |  |
| GAAGCGGAAGTCGCTGAGGGGTGGTGAAGCGGTTGG | 1930 | 2420 |  |
| CATGAGAAACATCCTGCCCAACCACCTGACTACAAG | 492 | 511 |  |
| GCATTTCTCAGAAAAGGAAGCGGTTGTGCCGGGAGG | 1530 | 2100 |  |
| CCCCAGGTTGCTTCCGTTCTGGGAACCGCGTCCTCG | 1190 | 984 |  |
| CCAGATTAGGAAACCCACCCGGCCCACAAAAAGCGG | 445 | 302 |  |
| CCAGGCGTTTCCGGGTTCCCGCGGTCCCGTCCCCCA | 1340 | 1330 |  |
| AGGTGGGAGGAAGTTCCTACCCCGGCGCGGTGTGCA | 625 | 620 |  |
| GGCTTGATTGAACGAGGATGTGGTTCTTGGGTGGGA | 686 | 1770 |  |
| GCAAACGGAAGAGAGGAACGAAGGCCGCAGAGCTTG | 486 | 481 |  |

| Sequence | ETS1 binding intensity (ETS1 [1]) | ETS1 binding intensity (ETS1 [2]) | TF binding intensity (ETS1 [3]) |
| --- | --- | --- | --- |
| TGAAGTTCAGGGGGAAGTGGTTAGAGTCCCTGCGAG | 494 | 674 |  |
| CTTGCTCCCCACTTCCTACCACATTCAATGCCCGGA | 523 | 558 |  |
| TCAGGAAGTGGTGTGACCAGCATGTGAACCGCGGCA | 681 | 1110 |  |
| CTAAGTGCTCTTCCTGCCAACCTGTGGGCGCCTGGC | 559 | 686 |  |
| CACCTGCCTTGCTTCCTGCGGTGCAACCAGCGGGAG | 444 | 520 |  |
| AGCTGCGGAGCATCCGCTGCGGTCCTCGCCGAGACC | 450 | 453 |  |
| CCCGGACCGTTTCCGTGCTGTGGTCCCGGGTTCTGG | 443 | 412 |  |
| GTGTTGGGTGGCTTCCTGCGGCGTTTCCACTCTCGC | 605 | 504 |  |
| AGGTACTCACCATTCCGGCGGTTGCTACTGTCACTG | 459 | 428 |  |
| CTGCCTTGCTTTTCCGGTCGCCGCGGTCCTCTGCGC | 2130 | 2110 |  |
| CAACAAGAGGAAATCAGAAACACTGAAGCCACAGCT | 420 | 463 |  |
| AGATGGTGTGGCCGGATGGGGACCACATTGAAGAGA | 1090 | 1240 |  |
| TACTTAGAGGAAATGTGGCCTGTGGTCTTGTCTCAC | 617 | 977 |  |
| TGGTGTGACCAGGATGTGAACCGCGGCAAGCTGCCT | 995 | 992 |  |
| CTGTTCTCATCCGCCCGCTCTGAGTCACCCACACCT | 465 | 441 |  |
| GGAGGGCTTCCTGCCCACCACCACCCACAGCAGCTG | 730 | 676 |  |
| GAACCCCAAGTTCCGGCTGGCACTGCGGCGGAGCCT | 452 | 299 |  |
| TCTGGGCTGACTTCCTGGCTTCGTCCCACAACTTCA | 668 | 617 |  |
| TTTGCACACATCCTGGCCTCCGCCTGACCACCTCCT | 483 | 586 |  |
| GGACTCTGGCAGGAAGCTGTTTGTGGTTGTCACACC | 3140 | 11000 |  |
| GATTAAGAGGAAGTGTGTGTGATTATTACCGCTGGA | 1310 | 1540 |  |

| Sequence | ETS1 binding intensity (ETS1 [1]) | ETS1 binding intensity (ETS1 [2]) | TF binding intensity (ETS1 [3]) |
| --- | --- | --- | --- |
| CGTTTGCCTATCTTCCTCCCCACAGAAGCACTCCAT | 453 | 399 |  |
| AGGCGAAGGATGACTTCCTGCGGCACTACACAGTGT | 610 | 656 |  |
| CTCGGAGCGGAACTACTAGGGTGGTTTCTCCTGAGG | 464 | 336 |  |
| TGAGAAGGCAGGATAAGTGACCACATATTTATGCCA | 435 | 874 |  |
| CTGGCTACAGGAAAAACAAAGTCAAACCACAGCACT | 473 | 929 |  |
| AGCAGATTTGCTGCAGGAAACCACCGAGTCTCACGG | 1130 | 1490 |  |
| CTCTTCTCAGGAAGGGGCTGTGGGATGTAGGATTCC | 638 | 610 |  |
| CAGCTGCCTCCAGGAAGCGGTAAGTGACTCTGGTGG | 1150 | 1660 |  |
| CTTCTTTCCAGAGGATGTGGCTTCAGCGGGAGAGCT | 1250 | 1830 |  |
| GACCCATTTCCTGGCTCAGGAGCCCACAGCCCTGGG | 464 | 404 |  |
| GAATGACAGGAAGATGATTAGTGATAGTGGGTTTGG | 740 | 880 |  |
| AAAGAGAAAGGAAACAAAGTATAGCACCACAGTGAG | 475 | 554 |  |
| CAGTCTCCTTCCGCGTCACCTCTGTGACCGCTGTGC | 414 | 583 |  |
| CCACTAGCAGGAAAACGGGCCGAGGGACCGCAAGCA | 395 | 688 |  |
| GACTGCGCCGGACGCGCCAGCCCTGCGGGATGACGT | 650 | 801 |  |
| AGCGGCTCCTTCCGGCGGCGCGGGTTCCCTTCCCTC | 624 | 581 |  |
| GTCGTGTTTGGCTTCCTGTGGGCACGCCTGCGTAGC | 589 | 516 |  |
| GTGGGTAGGGAGGAAGCTGTGAAACCACCTCCCCTC | 688 | 882 |  |
| AATAAACAGGAAGGTCTCTTGGAGCTGTGGTCTTGG | 677 | 1110 |  |
| AGAAACGTCAATTTCCTGGCCACAGAATCCACTGCC | 608 | 501 |  |
| GCGCACACATGCTTCCTGTGGTGACTGGGCGCTTCA | 527 | 512 |  |

| Sequence | ETS1 binding intensity (ETS1 [1]) | ETS1 binding intensity (ETS1 [2]) | TF binding intensity (ETS1 [3]) |
| --- | --- | --- | --- |
| CCTCATTTCCGGGCTGTTTGCGCGCAAGCCCACATC | 1090 | 968 |  |
| GTGCGGAAGCGCGCCAAGGCACGTGACCGCTTCTGT | 381 | 475 |  |
| ATTGTAAATTTCCTTTAAACGTCCCCACCGCGCTCC | 463 | 480 |  |
| CGCCGTAGGAGGAAGCCGCGGCCGCAACGCTCCTGG | 454 | 816 |  |
| TTGCTAGAGGAAGCGCTGCCCCGGCAGCCGCAGCCA | 524 | 596 |  |
| AGCGGGAGGAAGTGCTGCAGTAGCCACAGCAGCCTG | 534 | 737 |  |
| CGAGCTATTTACTTCCTGCGGGTGCACAGGCTGTGA | 654 | 475 |  |
| GCGGAGTGTTACGTAGGAAGTGGTTGTGACGTCATT | 1190 | 1540 |  |
| CTGTCAGGATGTTGGCTTGTGAGCCCACAATCCTCT | 413 | 451 |  |
| GGTTGTGGAGTAGGATGTGGTGTCTAGCTTTCAGCA | 588 | 568 |  |
| CACCTGCCTTGCTTCCTGCGGTGCAACCGGCGGGAG | 499 | 585 |  |
| CTGTCCACATAAGGAAGTTGGGACCACAAGGTCTTT | 870 | 1350 |  |
| TGAAGGGACGGAAGGGACAGAACTTGCGGGAGGCAC | 497 | 416 |  |
| GTATTTATTTCCTCTTCGAAGAAATGCGGGGGTGCC | 473 | 438 |  |
| TAGGTTAGAATAAGAGGAAACCTCAAACCAGAACCC | 579 | 991 |  |
| AGGGAAGCGGCGGCGGAAGCCCCGCAGGAGGCCGGC | 806 | 932 |  |
| CTCCCACGCTCCCCTTCCGGCCCCGCAGCGCTGTGA | 804 | 746 |  |
| AAAACGCGGAAATACGGTGGCTGCGGCCCGCGGGCA | 494 | 573 |  |
| ACGGACAGAATTTCCTCCCCCGTCACCACAGCGACC | 686 | 728 |  |
| TGGCCAGGAAGCCACTCGATTGCCGGCGCCCGCAGC | 415 | 458 |  |
| ATATTCTCTTACATAACCACAGTACATTTATCAGCC (protein concentration 1 nM) |  |  | 573 |
